High-throughput results as filed in PubChem BioAssay.
Hits are enriched below; roughly 4.1% of the tested compounds scored in any of these assays.
DAX1 inh-1: inhibitors of DAX1 repression of SF-1 activated StAR promoter; HEK293T StAR-luciferase reporter, SF-1/DAX-1 repression relief; inhibition, % at 6.8 µM; hit rate 1.1% among 370,000;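 active means inhibition above the mean over all tested compounds plus 3 SD, cut at about 3.6% in these data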;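 further: 0% = DAX-1 cells with DMSO and 100% = cells lacking DAX-1 with DMSO; higher inhibition means more luminescence from relief of DAX-1 repression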
DAX1 inh-2: inhibitors of human orphan nuclear receptor DAX1 (NR0B1); HEK293 Gal4-DAX1 luciferase reporter, luminescence; inhibition, % at 6.75 µM; hit rate 0.99% among 340,000; AID 504766;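 active means inhibition above the mean over all tested compounds plus 3 SD, cut at about 4.2% in these data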;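 further: 0% = DAX1-transfected cells with DMSO and 100% = empty-vector control cells with DMSO; inhibition shows as a rise in luminescence from relieved DAX1 repression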
hcDAF12 agonist: activators of H. contortus DAF-12 nuclear receptor. activation, % at 6.8 µM. hit rate 1.4% among 370,000. HEK293 hcDAF-12 lit1-tk-luc reporter, luminescence; 0% DMSO, 100% Δ7-dafachronic acid;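 active means activation above the mean of all tested compounds plus 3 SD, cut at about 5.5% in these data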;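 further: 100% = response to 3 µM Δ7-dafachronic acid high control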
PolyA inhibitor: blocks polyadenylation in yeast reporter cells | activity score, % at 12 µM | S. cerevisiae SKY197-pL101 polyadenylation reporter, beta-gal luminescence; efflux-impaired pdr1/pdr3 knockout yeast; score 100 = 6 SD above DMSO | hit rate 0.02% among 300,000;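 active means lowest replicate activity score at least 50, where 100 means six control SD above control mean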;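 further: yeast exposed to compound for 9 h at 30 °C; higher score means more reporter readthrough which indicates perturbed polyadenylation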
ssDAF12 agonist: activators of S. stercoralis DAF-12 nuclear receptor. HEK293 ssDAF-12/GRIP1 lit1-tk-luc reporter, luminescence; % of 3 µM dafachronic acid response. activation, % at 6.8 µM. hit rate 1% among 370,000. AID 652126;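 active means activation above the mean over all tested compounds plus 3 SD, cut at about 0.9% in these data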;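 further: 0% = DMSO-only wells and 100% = 3 µM delta7-dafachronic acid wells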
hgDAF12 agonist: agonists of H. glycines DAF-12 nuclear receptor | HEK293 GAL4-hgDAF12 UAS-luciferase reporter, agonist luminescence; normalized to butyrate control | activation, % at 6.8 µM | hit rate 1.8% among 370,000 | AID 687014;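 active means activation above a cutoff set at the mean of all screened compounds plus 3 SD, cut at about 10% in these data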;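 further: 0% = DMSO wells and 100% = sodium butyrate wells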
LXRb hcDAF ctr: activates human LXR-beta, counter-screen for hcDAF-12 agonists; shares compounds with hcDAF12 agonist; activation, % at 6.8 µM; 3,400 tested, under 10 active; HEK293 Gal4-LXR tk-luc reporter, luminescence, 24 h; normalized: DMSO 0%, positive control 100%;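 active means mean percent activation of the reporter above a cutoff set as the average over tested compounds plus their standard deviation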
Target sequence (P55055 whole entry, looked up, the tested form may be a part): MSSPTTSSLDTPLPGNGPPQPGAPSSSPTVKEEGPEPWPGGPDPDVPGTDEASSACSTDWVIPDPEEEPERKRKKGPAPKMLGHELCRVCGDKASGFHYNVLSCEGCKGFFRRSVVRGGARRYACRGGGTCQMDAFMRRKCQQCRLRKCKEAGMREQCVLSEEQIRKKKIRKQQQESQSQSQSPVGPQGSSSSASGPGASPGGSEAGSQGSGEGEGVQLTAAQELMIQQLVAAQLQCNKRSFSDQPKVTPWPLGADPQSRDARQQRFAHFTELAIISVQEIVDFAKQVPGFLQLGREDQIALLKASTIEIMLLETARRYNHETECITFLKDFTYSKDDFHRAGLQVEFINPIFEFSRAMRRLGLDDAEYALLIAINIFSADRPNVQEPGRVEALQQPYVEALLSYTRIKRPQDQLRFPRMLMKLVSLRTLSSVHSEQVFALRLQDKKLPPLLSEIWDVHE
hcDAF12 ag: hcDAF-12 agonism, confirmation assay | hit rate 61% among 3,400 | AID 743032 | HEK293 hcDAF-12 lit1-tk-luc reporter, luminescence; % of Δ7-dafachronic acid response | shares compounds with hcDAF12 agonist | activation, % at 6.8 µM;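 active means mean activation across triplicate tests above the threshold derived from the earlier primary screen, cut at about 5.5% in these data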;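 further: 0% = DMSO only wells and 100% = 3 µM Δ7-dafachronic acid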
hgDAF12 conf: hgDAF-12 agonism, confirmation assay. hit rate 80% among 3,300. shares compounds with hgDAF12 agonist. activation, % at 6.8 µM. HEK293 GAL4-hgDAF12 luciferase reporter, agonist mode; percent of butyrate response. AID 743050;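 active means mean activation over triplicate wells above the hit cutoff derived from the earlier primary screen, cut at about 11% in these data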;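 further: 0% = DMSO low control and 100% = 2 mM sodium butyrate high control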
LXRb DAF12 ctr: LXR-beta agonism as DAF-12 counter-screen; shares compounds with hgDAF12 agonist; HEK293 Gal4-LXR luciferase reporter, 24 h; activation, % at 6.8 µM; 3,300 tested, under 10 active;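 active means mean activation of the triplicate above a set limit carried over from the primary screen, none filed active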
Numbers without * were called inactive; . = no result given.

SMILES	DAX1 inh-1	DAX1 inh-2	hcDAF12 agonist	PolyA inhibitor	ssDAF12 agonist	hgDAF12 agonist	LXRb hcDAF ctr	hcDAF12 ag	hgDAF12 conf	LXRb DAF12 ctr
COc1ccc2nc(NC(=O)c3cnccn3)sc2c1	3.6*	-0.3	8.6*	-13.6	1.1*	15.3*	1.4	4.8	15.0*	0.8
Clc1ccc(CSc2ccc(-c3ccco3)nn2)cc1	-0.4	-0.1	1.2	-2.0	-0.9	6.0	.	.	.	.
O=C(N/N=C/c1ccc(OCC(=O)N2CCCCC2)cc1)c1ccccc1	0.9	0.6	-1.1	-17.0	-1.3	5.0	.	.	.	.
O=C(Nc1nccs1)c1sc2ccccc2c1Cl	3.2	-0.8	15.1*	-14.0	3.0*	17.5*	1.6	16.3*	16.7*	1.0
Cc1ccc(NC(=O)c2onc(C)c2Cl)cc1	3.3	2.2	9.1*	9.2	0.9	18.2*	0.9	11.6*	15.5*	0.5
OC(c1ccccc1)(c1ccccc1)c1nccc2ccccc12	0.2	-0.4	0.5	.	-1.1	4.0	.	.	.	.
O=C(CSc1nnc(-c2cccc(F)c2)o1)N1CCOCC1	-0.2	2.0	-1.6	7.1	-0.7	-3.2	.	.	.	.
O=C(NCc1ccccc1)C(c1ccncc1)n1c(=O)c(-c2ccccc2)nc2ccccc21 (centres undefined)	0.0	.	-0.1	.	-0.7	4.0	.	.	.	.
CCc1ccc(NC(=O)c2cc(C(C)C)on2)cc1	2.8	0.3	7.1*	-0.2	-0.2	14.6*	1.5	6.0*	19.2*	1.0
Cc1ccc(Nc2nc(N)c3ccccc3n2)cc1C	2.8	-1.8	6.6*	-6.6	0.9*	15.6*	1.6	8.0*	20.9*	1.1
CCCN1C=CC(=C2C(=O)c3ccccc3C2=O)C=C1	-3.6	-4.5	-5.7	24.0	-3.5	-14.4	.	.	.	.
Cn1c(-c2ccccc2)c(/C=N/NC(=O)c2cccnc2)c2ccccc21	2.0	2.6	-0.3	-11.5	-0.8	6.3	.	.	.	.
CN(C)c1ccc(-c2nc3ccccn3c2/N=C/c2ccc(Br)cc2)cc1	2.9	-0.2	7.5*	16.9	1.4*	16.4*	1.2	4.7	8.3	0.6
CCCNC(=O)c1ccccc1NC(=O)CN(c1ccccc1)S(=O)(=O)N(C)C	-0.1	0.1	-2.0	1.7	-1.4	1.3	.	.	.	.
Cc1cc(C)nc(Nc2nc3ccccc3s2)n1	4.5*	1.1	13.8*	28.9	0.5	16.5*	1.6	15.4*	18.5*	0.9
COc1ccc(-c2cc3cccc(OC)c3oc2=O)cc1	2.9	-1.2	7.3*	-21.3	0.5	15.5*	1.6	7.8*	23.6*	1.2
COc1cc2ccccc2cc1C(=O)Nc1ccccc1Cl	2.6	4.8*	12.2*	-31.5	2.2*	15.7*	1.3	15.0*	19.5*	0.9
CC(C)c1ccc(NC(=O)c2snc3ccc(Cl)cc23)cc1	3.8*	2.8	11.4*	16.4	2.7*	19.7*	1.4	12.1*	16.8*	0.8
CC(=O)Oc1ccc(N2C(=O)[C@@H]3[C@H](C2=O)[C@H]2c4ccccc4C=NN2[C@@H]3C(C)=O)cc1	-0.3	0.0	1.6	15.1	-1.0	3.5	.	.	.	.
CCC(=O)Nc1nc2cc(OC)ccc2s1	1.1	3.6	-0.2	-27.2	-1.4	9.2	.	.	.	.
Cn1cc([N+](=O)[O-])c(C(=O)Nc2ccc(-c3nc4ccccc4[nH]3)cc2)n1	1.3	-0.8	1.7	8.3	-0.2	6.0	.	.	.	.
